The list is not random: actives were taken first. Their share in the collection is about 19%.
HT1080-NT tox – kills 2HG-producing HT-1080-NT fibrosarcoma cells | HT-1080-NT fibrosarcoma viability, CellTiter-Glo ATP luminescence, 48 h | Potency, µM (top dose mostly 46.1 µM), inactives show at the top dose activity, negative = less viability, usual class: cytotoxic | 1.6% of 360,000 active;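 also: NT is the 2HG producing partner of a matched IDH1 knockdown line; potency is read from the fitted curve at half-maximal effect; 0% = DMSO-treated cells and -100% = media-only wells without cells; nearly all actives have a fitted effect of over 55% in size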
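Toxicity toward the 2HG-producing NT line was scored as %Activity, normalised to DMSO and no-cell wells, from CellTiter-Glo luminescence after 48 hours' treatment.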
DT40 TDP1 CPT – growth inhibition of DT40 Tdp1-/-;hTDP1 cells with camptothecin (screen for TDP1 inhibitors); chicken DT40 Tdp1-/-;hTDP1 cells + 20 nM CPT, ATP luminescence, 48 h; Potency, µM (doses to about 46.2 µM), for inactives: at the top dose activity change, negative = growth inhibition, actives largely listed as inhibitors; 12% of 420,000 active; AID 686979; also: potency is read from the fitted curve at half-maximal effect; nearly all actives have a fitted effect of over 55% in size
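Chicken DT40 Tdp1-/- cells complemented with human TDP1, 400 cells/well, exposed to compounds plus 20 nM camptothecin for at least 48 h at 37 C; viability read as ATP content by CellTiter-Glo luminescence.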
DT40 TDP1 no CPT – qHTS for Inhibitors of human tyrosyl-DNA phosphodiesterase 1 (TDP1): qHTS in cells in absence of CPT; Potency, µM (series often up to 46.2 µM), without a hit: at the highest dose activity change, negative = growth inhibition, usual class: inhibitors; 15% of 420,000 active; DT40 Tdp1-/- hTDP1 cells, no CPT, ATP luminescence, 48 h; AID 686978, 2013; also: potency is read from the fitted curve at half-maximal effect; nearly all actives have a fitted effect of over 55% in size
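Luminescent ATP content (CellTiter-Glo) served as the growth readout. Knockout chicken DT40 cells expressing human TDP1 were exposed to compounds without camptothecin for a minimum 48 hr at 37 °C.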
IL-1B inflam inh – blocks inflammasome-driven IL-1 beta release; activity change, % at 57.5 µM; 4.7% of 360,000 active; AID 743279; THP-1 LPS/ATP IL-1B secretion, AlphaLISA, 16 h; active compounds read low; in the data active = activity change below about -50%; inconclusive = mostly about -30% to -49%
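Secreted IL-1B measured by AlphaLISA bead assay after 16 h compound exposure of THP-1 cells; compounds (final up to 57.5 uM) added 1 h before LPS (250 ng/mL) and ATP (1.25 mM) stimulation; lower signal means less secretion.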
HT1080 IDH1KD tx – kills HT-1080 cells with IDH1 knockdown; Potency, µM (titrated, usually from 46.1 µM), without a hit: at the highest dose activity, negative = toxicity, usual class: cytotoxic; HT-1080 IDH1 knockdown viability, ATP luminescence, 48 h; 2% of 360,000 active; AID 686971;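 also: potency is read from the fitted curve at half-maximal effect; 0% = DMSO wells and -100% = cell-free medium wells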
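HT-1080-IDH1KD cells (IDH1 knocked down), 750/well in RPMI with 5% FBS, treated with compound 48 h at 37 degrees C. Viability by CellTiter-Glo luminescence, normalised to DMSO and no-cell wells; concentration-response curves classed.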
An asterisk follows results filed as active; ? = inconclusive; · = no result given. Unless noted, calls follow the shape of the dose curve; as a rule, active = well fitted curve in the direction sought with a large enough effect; inconclusive = small, poorly fitted or top-dose-only effect, or another doubt; inactive = no such curve, though single readings can be large; an effect the other way counts as inactive or inconclusive. Unless noted, % is scaled to controls: 0 for no effect and ±100 for the full control effect.

SMILES	HT1080-NT tox	DT40 TDP1 CPT	DT40 TDP1 no CPT	IL-1B inflam inh	HT1080 IDH1KD tx
CN(C)C(=O)c1ccc(NC(=O)COc2ccc([N+](=O)[O-])cc2)cc1	-1%	-16%	-22%	0	4%
CC(=O)c1ccc(S(=O)(=O)NCCC(=O)NC(C)c2ccncc2)cc1 (stereo unspecified)	8%	-15%	-11%	2	1%
COC(=O)[C@]1(Cc2ccccc2)N[C@H](CN(C)C(C)=O)[C@@H]2C(=O)N(Cc3ccccc3)C(=O)[C@@H]21	-1%	-6%	4%	16	-2%
COc1ccc(-c2c[n+](CC(=O)c3ccccc3)c3n2CCCCC3)cc1	?	7.3µM*	4.1µM*	?	?
O=C(/C=C/c1ccccc1)/C=C/c1ccccc1	-17%	5.2µM*	·	-98*	?
COC(=O)C1=C(C)N(c2ccc(OC)cc2)C(C)=C(C(=O)OC)C1c1ccccc1	?	?	21µM*	0	-10%
CC(=O)c1c(N2CCN(Cc3ccccc3)CC2)nc(=S)n(Cc2ccccc2)c1C	-3%	16µM*	16µM*	6	-2%
COc1ccccc1NC(=O)Nc1nc(CC(=O)Nc2ccc(OC)c(OC)c2)cs1	-4%	-27%	?	-2	-9%
CCCCCn1c(=N)n(CC(O)COc2cccc(C)c2)c2ccccc21 (stereo unspecified)	·	2.9µM*	2.1µM*	·	·
C=CCc1ccc(OCCCCN2CC(C)CC(C)C2)c(OC)c1 (stereo unspecified)	-1%	16µM*	21µM*	-17	-6%
OCCC1CN(Cc2cccn2-c2ccccn2)CCN1C1CCCC1 (stereo unspecified)	1%	31%	-6%	-13	-5%
NNc1nc2cc3c(cc2s1)OCCO3	-5%	?	?	-5	-3%
Cc1cc(C)n(-c2ccccc2[N+](=O)[O-])n1	3%	4%	?	-5	-5%
Cc1cccc(C(=O)NC(=S)Nc2ccc(S(=O)(=O)N3CCCCC3)cc2)c1	-5%	18µM*	15µM*	-1	-6%
O=S(=O)(c1cc(F)ccc1F)N1CCN2CCCC2C1 (stereo unspecified)	9%	21%	8%	0	10%
CCOc1ccccc1OCC(=O)OCC(=O)c1c(N)n(CC(C)C)c(=O)n(C)c1=O	-15%	?	18µM*	6	-18%
COCCNC(=S)N/N=C/c1ccc(OCc2ccc(C(=O)OC)cc2)c(OC)c1	-4%	?	23µM*	-9	-17%
O=[N+]([O-])c1ccc(/C=C/c2ccc3ccccc3n2)cc1	2%	?	?	-8	4%
O=C(COc1ccc(Cl)cc1Cl)N/N=C/C1CC=CCC1 (stereo unspecified)	-2%	-18%	-17%	-14	-7%
O=C(NNC(=O)C1CCCCC1)C(=O)NC1CCCCC1	13%	-10%	-8%	-6	-13%
CC(C)(C)OC(=O)NCCCCCc1nnc(SCc2cccc(F)c2)o1	-30%	?	9.2µM*	-10	1%
Cc1ccccc1/C=C\c1nc2ccccc2c(=O)[nH]1	16µM*	26µM*	16µM*	0	16µM*
O=C(Nc1cc(Cl)cc(Cl)c1)Nc1cnccn1	-3%	?	16µM*	0	-5%
CC(C(=O)OCC(=O)Nc1ccccc1OC(F)F)N1C(=O)C2CC=CCC2C1=O (stereo unspecified)	9%	-2%	-28%	14	3%
COCCNC(=O)/C(C#N)=C/c1cc(Br)c(O)c(OC)c1	2%	4%	-2%	23	3%
Cc1cc(C)c(S(=O)(=O)N2CCCCC2CCNC(=O)C(=O)NCCN2CCOCC2)c(C)c1 (stereo unspecified)	4%	?	?	-10	6%
CCc1cccc2c(C(=O)C(F)(F)F)cn(CC(=O)N3CCOCC3)c12	12%	-5%	10%	0	6%
O=C(/C=C/c1ccco1)Oc1cccc2cccnc12	?	?	?	-94*	21µM*
CCOc1cc(C(=O)N2CCN(c3ccc(C(C)=O)cc3)CC2)cc(OCC)c1OCC	3%	?	?	21	5%
